Experimental data taken from PubChem BioAssay (EPA / NIEHS).
Active and inactive are the calls of the source. The calls were made as follows: active = hit-call score of the fitted dose curve at least 0.9, where 1 is the maximum; inactive = score below 0.9.

How the values were obtained:
Conditions in all cases: primary human HUVEC with PBMC; actives raise or lower the signal
[1] = read-out: Macrophage colony-stimulating factor (MCSF), CSF1 (gene 1435); experiment: BSK_LPS_MCSF: BioMAP Diversity Plus: LPS Assay for Macrophage colony-stimulating factor (MCSF) Biomarker Activity (AID 2283083)
In short: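 HUVEC + PBMC co-culture (human primary), 24 h post-dose; M-CSF by ELISA; gain/loss of signal fitted bidirectionally vs DMSO baseline.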

[2] = read-out: Tissue Factor, F3 (gene 2152); experiment: BSK_LPS_TissueFactor: BioMAP Diversity Plus: LPS Assay for Tissue Factor Biomarker Activity (AID 2283084)
In short: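 HUVEC/PBMC co-culture, LPS-activated; CD142 ELISA read 24 h post-dose; bidirectional curve fit vs DMSO negative control.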

[3] = read-out: Tumor necrosis factor (Homo sapiens) (UniProt P01375); experiment: BSK_LPS_TNFa: BioMAP Diversity Plus: LPS Assay for Tumour Necrosis Factor alpha (TNFa) Biomarker Activity (AID 2283085)
In short: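 Primary human vascular co-culture of HUVEC and PBMC; TNFa ELISA 24 h after treatment, analysed as increase or decrease relative to DMSO control.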

[4] = read-out: Vascular cell adhesion molecule 1 (VCAM1), VCAM1 (gene 7412); experiment: BSK_LPS_VCAM1: BioMAP Diversity Plus: LPS Assay for Vascular cell adhesion molecule 1 (VCAM1) Biomarker Activity (AID 2283086)
In short: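 Primary human vascular co-culture (umbilical vein endothelium plus PBMC) stimulated with LPS received chemical; 24 h later VCAM-1 was read by ELISA. Overt cytotoxicity was assessed by sulforhodamine B staining of parallel cultures at the same time point.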

[5] = read-out: CD38, CD38 (gene 952); experiment: BSK_SAg_CD38: BioMAP Diversity Plus: SAg Assay for CD38 Biomarker Activity (AID 2283087)
In short: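 Fluorescence ELISA of cell-surface CD38 served as the read-out, with either increase or decrease fitted against DMSO controls. Cells were a human umbilical vein endothelium plus PBMC co-culture under SEB/TSST-1 stimulation, measured 24 h after dosing.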

[6] = read-out: CD40, CD40 (gene 958); experiment: BSK_SAg_CD40: BioMAP Diversity Plus: SAg Assay for CD40 Biomarker Activity (AID 2283088)
In short: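 HUVEC/PBMC co-culture, 24 h post-dose; CD40 by ELISA, fluorescence intensity; bidirectional fit vs DMSO negative control.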

[7] = read-out: CD69, CD69 (gene 969); experiment: BSK_SAg_CD69: BioMAP Diversity Plus: SAg Assay for CD69 Biomarker Activity (AID 2283089);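 as to AC50: cell surface CD69 protein quantified by ELISA with fluorescence detection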
In short: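 Endothelial/PBMC co-culture; chemical added; 24 h incubation; CD69 ELISA with fluorescence detection; bidirectional fit vs DMSO.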

[8] = read-out: E-selectin (Homo sapiens) (UniProt P16581); experiment: BSK_SAg_Eselectin: BioMAP Diversity Plus: SAg Assay for Eselectin Biomarker Activity (AID 2283091)
In short: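 E-selectin ELISA readout at 24 h post-dosing in human umbilical vein endothelial cell/PBMC co-culture; gain or loss of signal fitted relative to DMSO baseline.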

[9] = read-out: Monokine induced gamma interferon (MIG), CXCL9 (gene 4283); experiment: BSK_SAg_MIG: BioMAP Diversity Plus: SAg Assay for Monokine induced gamma interferon (MIG) Biomarker Activity (AID 2283092)
In short: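 Measures CXCL9 protein by ELISA in a human vascular primary-cell co-culture (umbilical vein endothelium with PBMC) 24 h after chemical addition. Activity is scored up or down from the DMSO control.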

[10] = read-out: Monocyte Chemoattractant Protein-1 (MCP1), CCL2 (gene 6347); experiment: BSK_SAg_MCP1: BioMAP Diversity Plus: SAg Assay for Monocyte Chemoattractant Protein-1 (MCP1) Biomarker Activity (AID 2283090)
In short: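 MCP-1 levels in the endothelial–PBMC SAg co-culture were quantified by ELISA at 24 h post-dosing; both increases and decreases versus DMSO scored. Cytotoxicity monitored by SRB total protein in parallel cultures.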

Measured: AC50

Sequence of Tumor necrosis factor (Homo sapiens) (P01375 whole entry, looked up): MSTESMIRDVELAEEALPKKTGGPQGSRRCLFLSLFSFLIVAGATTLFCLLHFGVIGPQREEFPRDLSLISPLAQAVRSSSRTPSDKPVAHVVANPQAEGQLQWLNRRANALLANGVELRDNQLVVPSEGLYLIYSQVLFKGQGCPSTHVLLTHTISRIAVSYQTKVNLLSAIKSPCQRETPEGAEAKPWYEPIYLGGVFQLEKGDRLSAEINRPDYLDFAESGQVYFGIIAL
Sequence of E-selectin (Homo sapiens) (P16581 whole entry, looked up): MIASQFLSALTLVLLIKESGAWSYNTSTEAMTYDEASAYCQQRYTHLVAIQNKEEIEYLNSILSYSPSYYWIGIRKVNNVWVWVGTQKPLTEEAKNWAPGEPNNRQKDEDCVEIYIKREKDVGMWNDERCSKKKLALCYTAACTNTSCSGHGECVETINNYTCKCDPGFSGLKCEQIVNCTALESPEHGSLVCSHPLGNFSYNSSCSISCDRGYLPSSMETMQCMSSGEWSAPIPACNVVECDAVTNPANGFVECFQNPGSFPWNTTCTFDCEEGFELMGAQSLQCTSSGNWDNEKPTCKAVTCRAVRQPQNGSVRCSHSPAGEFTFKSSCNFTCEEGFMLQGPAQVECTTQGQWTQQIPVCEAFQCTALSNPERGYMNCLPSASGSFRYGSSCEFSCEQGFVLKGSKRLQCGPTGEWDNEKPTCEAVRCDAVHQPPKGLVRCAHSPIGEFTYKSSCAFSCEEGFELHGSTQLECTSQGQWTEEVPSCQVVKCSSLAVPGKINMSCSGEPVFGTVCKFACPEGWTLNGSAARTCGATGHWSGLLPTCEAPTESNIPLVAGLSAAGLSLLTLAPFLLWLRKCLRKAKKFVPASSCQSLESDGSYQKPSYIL

CC(C)(C)[C@@H](O)[C@@H](Cc1ccc(Cl)cc1)n1cncn1
active: [8] 8.51 µM
not listed: [10]
inactive: all other assays above

CCOC(=O)[C@H](C)Oc1ccc(Oc2nc3ccc(Cl)cc3o2)cc1
active: [5] 29.9 µM
not listed: [10]
inactive: all other assays above

COCCO
not listed: [10]
inactive: all other assays above

S=C([S-])NCCNC(=S)[S-].[Mn+2]
inactive: [2] | [6] | [7] | [9]
active: [1] 13.2 µM | [3] 20 µM | [4] 14.7 µM | [5] 14.6 µM

CCCCOC(=O)[C@@H](C)Oc1ccc(Oc2ccc(C(F)(F)F)cn2)cc1
not listed: [10]
inactive: all other assays above

CCCOC(=O)c1ccc(C(=O)OCCC)nc1
active: [5] 0.624 µM | [6] 3.09 µM
not listed: [10]
inactive: all other assays above

COC(=O)c1ccccc1C(=O)O
active: [6] 6.97 µM | [8] 5.96 µM
not listed: [10]
inactive: all other assays above

Oc1ccc(C(c2ccc(O)cc2)C(Cl)(Cl)Cl)cc1
active: [1] 20 µM | [2] 37 µM | [3] 4.66 µM | [4] 17.9 µM | [5] 27.4 µM | [6] 24.4 µM | [7] 20 µM | [8] 10.6 µM | [9] 38.9 µM

CCCCCCC(C)OC(=O)COc1nc(F)c(Cl)c(N)c1Cl (configuration not stated)
active: [1] 29.8 µM | [2] 35.9 µM | [3] 34.3 µM | [4] 30.8 µM | [5] 30.7 µM | [6] 29.5 µM | [7] 31 µM | [8] 33 µM | [9] 38.5 µM

O=C(c1ccc(O)cc1O)c1ccc(O)cc1O
not listed: [10]
inactive: all other assays above

CC(=O)[C@H]1CC[C@H]2[C@@H]3CCC4=CC(=O)CC[C@]4(C)[C@H]3CC[C@]12C
active: [5] 25.7 µM | [6] 20 µM | [8] 1.01 µM
not listed: [7] | [10]
inactive: all other assays above

CN(C)C(=O)Nc1ccc(Cl)c(Cl)c1
not listed: [10]
inactive: all other assays above

C[C@]12C[C@H](O)[C@H]3[C@@H](CCC4=CC(=O)CC[C@@]43C)[C@@H]1CC[C@@H]2C(=O)CO
not listed: [1]
inactive: all other assays above

COC(=O)c1ccccc1S(=O)(=O)NC(=O)Nc1nc(OC(F)F)cc(OC(F)F)n1
active: [3] 12 µM
not listed: [10]
inactive: all other assays above

COC(=O)c1cccc(C)c1S(=O)(=O)NC(=O)Nc1nc(OCC(F)(F)F)nc(N(C)C)n1
not listed: [10]
inactive: all other assays above

COC(=O)CSc1cc(N=c2sc(=O)n3n2CCCC3)c(F)cc1Cl
active: [3] 9.6 µM
not listed: [10]
inactive: all other assays above

O=C(Nc1ccc([N+](=O)[O-])cc1Cl)c1cc(Cl)ccc1O
inactive: [2]
active: [1] 0.148 µM | [3] 0.583 µM | [4] 0.175 µM | [5] 0.148 µM | [6] 0.17 µM | [7] 0.335 µM | [8] 0.148 µM | [9] 0.289 µM

N[C@@H](Cc1cc(I)c(Oc2ccc(O)c(I)c2)c(I)c1)C(=O)O
active: [2] 3.17 µM
not listed: [10]
inactive: all other assays above

COc1c(Cl)ccc(Cl)c1C(=O)O
not listed: [10]
inactive: all other assays above

C=CCOC(Cn1ccnc1)c1ccc(Cl)cc1Cl (configuration not stated)
active: [8] 32.9 µM
not listed: [10]
inactive: all other assays above

CCCCC(CC)CN1C(=O)C2C3C=CC(C3)C2C1=O (configuration not stated)
inactive: [2] | [8] | [9]
active: [1] 15.5 µM | [3] 0.237 µM | [4] 20 µM | [5] 26.3 µM | [7] 20 µM

CCN(CC)C(=O)c1cccc(C)c1
not listed: [10]
inactive: all other assays above

CCCCCOC(=O)COc1cc(N2C(=O)C3=C(CCCC3)C2=O)c(F)cc1Cl
active: [2] 27.8 µM | [3] 20 µM | [4] 15 µM | [6] 20 µM | [8] 15.8 µM
inactive: [1] | [5] | [7] | [9]

COc1nc(C)nc(NC(=O)NS(=O)(=O)c2ccccc2OCCCl)n1
not listed: [10]
inactive: all other assays above

COC(=O)c1ccc(CNS(C)(=O)=O)cc1S(=O)(=O)NC(=O)Nc1nc(OC)cc(OC)n1
not listed: [10]
inactive: all other assays above

COC(=O)c1c(Cl)nn(C)c1S(=O)(=O)NC(=O)Nc1nc(OC)cc(OC)n1
not listed: [10]
inactive: all other assays above

CCCOC(=O)NCCCN(C)C
not listed: [10]
inactive: all other assays above

CCC(C)OC(=O)N1CCCCC1CCO (configuration not stated)
not listed: [10]
inactive: all other assays above

C#CCOC(=O)[C@@H](C)Oc1ccc(Oc2ncc(Cl)cc2F)cc1
not listed: [10]
inactive: all other assays above

CCOC(=O)COc1cc(-n2ncc(C(F)(F)F)c(C)c2=O)c(F)cc1Cl
not listed: [10]
inactive: all other assays above
